Experimental data published in PubChem BioAssay (NCATS).
Records with an inconclusive call do not appear. Active and inactive are the calls of the source. The call rests on the fitted dose curve; in most records, active means well fitted cell-killing curve with a large enough effect; inconclusive means small, poorly fitted or top-dose-only effect, or effect the other way; inactive means no such curve, though single readings can be large or run the other way.

Tests used:
[1] = Quantitative High-Throughput drug screen in 47 multiple myeloma cell lines against the NCATS MIPE library collection: MM1R_ATCC cell viability assay (AID 1918981); further: nearly all actives have a fitted effect of over 35% in size
Outline: (§1)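 ATP-based luminescence (CellTiter-Glo, 5 min RT incubation) quantified surviving cells following two days' treatment with MIPE 4.0 agents at 37 °C, 5% CO2.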

[2] = Quantitative High-Throughput drug screen in 47 multiple myeloma cell lines against the NCATS MIPE library collection: LP1_DSMZ cell viability assay (AID 1918982); further: nearly all actives have a fitted effect of over 35% in size
Outline: as §1

[3] = Quantitative High-Throughput drug screen in 47 multiple myeloma cell lines against the NCATS MIPE library collection: KMS28PE_JCRB cell viability assay (AID 1918983); further: nearly all actives have a fitted effect of over 35% in size
Outline: as §1

[4] = Quantitative High-Throughput drug screen in 47 multiple myeloma cell lines against the NCATS MIPE library collection: L363_DSMZ cell viability assay (AID 1918984); further: nearly all actives have a fitted effect of over 40% in size
Outline: as §1

[5] = Quantitative High-Throughput drug screen in 47 multiple myeloma cell lines against the NCATS MIPE library collection: KMS34_JCRB cell viability assay (AID 1918985); further: nearly all actives have a fitted effect of over 40% in size
Outline: as §1

[6] = Quantitative High-Throughput drug screen in 47 multiple myeloma cell lines against the NCATS MIPE library collection: OCIMY5_PLB cell viability assay (AID 1918988); further: nearly all actives have a fitted effect of over 65% in size
Outline: as §1

[7] = Quantitative High-Throughput drug screen in 47 multiple myeloma cell lines against the NCATS MIPE library collection: SKMM1_PLB cell viability assay (AID 1919863); details: SKMM1 myeloma viability, CellTiter-Glo ATP, 48 h; viability: stronger effect = lower value; further: nearly all actives have a fitted effect of over 35% in size
Outline: as §1

[8] = Quantitative High-Throughput drug screen in 47 multiple myeloma cell lines against the NCATS MIPE library collection: XG6_PLB cell viability assay (AID 1919865); further: nearly all actives have a fitted effect of over 40% in size
Outline: as §1

[9] = Quantitative High-Throughput drug screen in 47 multiple myeloma cell lines against the NCATS MIPE library collection: PE2_PLB cell viability assay (AID 1919869); further: nearly all actives have a fitted effect of over 35% in size
Outline: as §1

[10] = Quantitative High-Throughput drug screen in 47 multiple myeloma cell lines against the NCATS MIPE library collection: PCM6_Riken cell viability assay (AID 1919870); further: nearly all actives have a fitted effect of over 30% in size
Outline: as §1

[11] = Quantitative High-Throughput drug screen in 47 multiple myeloma cell lines against the NCATS MIPE library collection: RPMI8226_ATCC cell viability assay (AID 1919871); further: nearly all actives have a fitted effect of over 30% in size
Outline: as §1

[12] = Quantitative High-Throughput drug screen in 47 multiple myeloma cell lines against the NCATS MIPE library collection: OPM2_DSMZ cell viability assay (AID 1919872); further: nearly all actives have a fitted effect of over 30% in size
Outline: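 Primary qHTS used for cherry-picking: cells at 500/well, library compounds for 48 h (37C, 5% CO2), luminescent ATP assay.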

[13] = Quantitative High-Throughput drug screen in 47 multiple myeloma cell lines against the NCATS MIPE library collection: KMS11_JCRBsus cell viability assay (AID 1919873); further: nearly all actives have a fitted effect of over 50% in size
Outline: as §1

[14] = Quantitative High-Throughput drug screen in 47 multiple myeloma cell lines against the NCATS MIPE library collection: KMS28BM_JCRB cell viability assay (AID 1919874); further: nearly all actives have a fitted effect of over 35% in size
Outline: as §1

[15] = Quantitative High-Throughput drug screen in 47 multiple myeloma cell lines against the NCATS MIPE library collection: OCIMY7_PLB cell viability assay (AID 1918987); details: OCI-MY7 myeloma viability, CellTiter-Glo ATP, 48 h; viability (% of DMSO): at 45.8 µM (top of the series); further: nearly all actives have a fitted effect of over 65% in size
Outline: as §1

[16] = Quantitative High-Throughput drug screen in 47 multiple myeloma cell lines against the NCATS MIPE library collection: U266_ATCC cell viability assay (AID 1919864); further: nearly all actives have a fitted effect of over 35% in size;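 on viability (% of DMSO control): 0% = media-only wells without cells and 100% = DMSO-only wells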
Outline: as §1

[17] = Quantitative High-Throughput drug screen in 47 multiple myeloma cell lines against the NCATS MIPE library collection: XG1_PLB cell viability assay (AID 1919866); further: nearly all actives have a fitted effect of over 35% in size
Outline: as §1

[18] = Quantitative High-Throughput drug screen in 47 multiple myeloma cell lines against the NCATS MIPE library collection: VP6_DJ cell viability assay (AID 1919867); further: nearly all actives have a fitted effect of over 40% in size;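 on viability (% of DMSO): 100% = DMSO-only wells and 0% = wells with media alone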
Outline: as §1

[19] = Quantitative High-Throughput drug screen in 47 multiple myeloma cell lines against the NCATS MIPE library collection: UTMC2_PLB cell viability assay (AID 1919868); details: CellTiter-Glo ATP luminescence, 48 h; viability (% of DMSO control): at 45.8 µM (top of the series); further: nearly all actives have a fitted effect of over 55% in size;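 on viability (% of DMSO control): 100% = DMSO-only wells and 0% = media-only wells without cells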
Outline: as §1

[20] = Quantitative High-Throughput drug screen in 47 multiple myeloma cell lines against the NCATS MIPE library collection: OPM1_PLB cell viability assay (AID 1918989); further: nearly all actives have a fitted effect of over 40% in size
Outline: as §1
Potency means the concentration at half of the fitted maximal effect.

CON=C(C(=O)N[C@@H]1C(=O)N2C(C(=O)O)=C(Cn3ccc(=N)n3CCO)CS[C@H]12)c1csc(N)n1
inactive: Potency [1] | Potency [2] | Potency [3] | Potency [4] | Potency [5] | Potency [6] | viability [7] 112% | Potency [8] | Potency [9] | Potency [10] | Potency [11] | Potency [12] | Potency [13] | Potency [14]

CN(CC(=O)N(Cc1ccc(C2CCCCC2)cc1)c1ccc(C(=O)O)c(O)c1)S(=O)(=O)c1c(F)c(F)c(F)c(F)c1F
active: Potency [1] 8.33 µM | Potency [2] 20.9 µM | Potency [3] 29.6 µM | Potency [4] 9.35 µM | Potency [5] 20.9 µM | Potency [15] 8.33 µM | Potency [6] 18.7 µM | Potency [16] 13.2 µM | Potency [8] 4.69 µM | Potency [17] 4.69 µM | Potency [18] 8.33 µM | viability (% of DMSO control) [19] 77% | Potency [9] 3.32 µM | Potency [10] 6.62 µM | Potency [11] 23.5 µM | Potency [12] 23.5 µM

CO[C@@H]1[C@@H](O)[C@H](O)[C@@H](n2c3c(Cl)cccc3c3c4c(c5c6cccc(Cl)c6[nH]c5c32)C(=O)NC4=O)O[C@@H]1CO
active: Potency [1] 0.526 µM | Potency [2] 6.62 µM | Potency [3] 1.32 µM | Potency [4] 1.05 µM | Potency [15] 0.148 µM | Potency [6] 2.09 µM | Potency [20] 2.09 µM | Potency [7] 2.35 µM | Potency [16] 1.48 µM | Potency [8] 0.0743 µM | Potency [17] 0.166 µM | Potency [18] 0.662 µM | Potency [19] 0.235 µM | Potency [9] 1.05 µM | Potency [10] 1.48 µM | Potency [11] 2.35 µM | Potency [12] 5.9 µM | Potency [13] 2.96 µM | Potency [14] 0.935 µM

OCc1ccccc1O[C@@H]1O[C@H](CO)[C@H](O)[C@H](O)[C@H]1O
inactive: Potency [1] | Potency [2] | Potency [3] | Potency [4] | Potency [5] | viability [7] 130% | Potency [16] | Potency [18] | Potency [19] | Potency [9] | Potency [10] | Potency [11] | Potency [12] | Potency [13] | Potency [14]
active: Potency [15] 26.4 µM

CCCCCCCCCCCCc1ccc(S(=O)(=O)Nc2nncs2)cc1
inactive: Potency [2] | Potency [3] | Potency [4] | Potency [5] | Potency [6] | Potency [20] | Potency [16] | Potency [8] | Potency [18] | Potency [19] | Potency [10] | Potency [13] | Potency [14]
active: Potency [1] 18.7 µM | Potency [9] 8.33 µM

CCN(CC)Cc1ccc2cc(COC(=O)Nc3ccc(C(=O)NO)cc3)ccc2c1
active: Potency [1] 0.332 µM | Potency [2] 0.935 µM | Potency [3] 0.662 µM | Potency [4] 0.372 µM | Potency [5] 0.418 µM | Potency [15] 0.372 µM | Potency [20] 0.264 µM | Potency [7] 0.935 µM | Potency [8] 1.66 µM | Potency [17] 0.833 µM | Potency [18] 0.132 µM | Potency [19] 0.148 µM | Potency [9] 0.935 µM | Potency [10] 0.833 µM | Potency [11] 1.05 µM | Potency [12] 0.833 µM | Potency [13] 0.526 µM | Potency [14] 0.418 µM

CN(C)CCN1C(=O)c2cccc3cc(N)cc(c23)C1=O
active: Potency [1] 9.35 µM | Potency [2] 20.9 µM | Potency [3] 16.6 µM | Potency [4] 16.6 µM | Potency [5] 23.5 µM | Potency [6] 23.5 µM | Potency [7] 18.7 µM | Potency [8] 14.8 µM | Potency [17] 16.6 µM | Potency [18] 14.8 µM | Potency [9] 20.9 µM | Potency [10] 16.6 µM | Potency [11] 16.6 µM | Potency [13] 16.6 µM

CC(=O)OCC(=O)[C@@]1(O)CC[C@H]2[C@@H]3CCC4=CC(=O)CC[C@]4(C)[C@@H]3C(=O)C[C@@]21C
inactive: Potency [1] | Potency [2] | Potency [3] | Potency [4] | Potency [5] | Potency [6] | Potency [20] | viability [7] 120% | Potency [8] | Potency [9] | Potency [10] | Potency [11] | Potency [12] | Potency [14]

C[C@H]1O[C@H](O[C@H]2[C@H](O)[C@@H](O)[C@@H](O[C@H]3[C@H](O)[C@@H](O)C(O)O[C@H]3CO)O[C@H]2CO)[C@H](O)[C@@H](O)[C@H]1N[C@H]1C=C(CO)[C@@H](O)[C@H](O)[C@@H]1O (stereo partly specified)
inactive: Potency [1] | Potency [2] | Potency [3] | Potency [5] | viability [7] 131% | Potency [8] | Potency [17] | Potency [18] | Potency [19] | Potency [9] | Potency [10] | Potency [11] | Potency [12] | Potency [13]
active: Potency [4] 20.9 µM

O=C(c1ccc(F)cc1)N1CCC[C@H](c2nc(-c3ccc(F)cc3)no2)C1
inactive: Potency [1] | Potency [2] | Potency [3] | Potency [4] | Potency [5] | Potency [20] | Potency [16] | Potency [8] | Potency [17] | Potency [18] | Potency [9] | Potency [10] | Potency [12] | Potency [13] | Potency [14]
